Test results reported in PubChem BioAssay (Tox21).
Several values for one entry are separate records, joined by “and”; a condition that tells them apart may be missing. Identical values can stand only once. Inconclusive results are not listed. Where a call stands in place of a potency, no number is given. The source holds several records for some structures; these can differ, active in one and inactive in another. Activity calls are given as the source filed them. Calls follow the shape of the dose curve; as a rule, active = well fitted curve in the direction sought with a large enough effect in the repeat runs; inconclusive = weak or mixed curves; inactive = no such curve, though single readings can be large; an effect the other way counts as inactive or inconclusive.

Legend:
[1] = Human pregnane X receptor (PXR) small molecule agonists, qHTS cell viability counter screen (AID 1346977); also: nearly all actives have a fitted effect of over 50% in size; also: potency is read from the fitted curve at half-maximal effect
How it was run: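 After a 5hr pre-incubation, PXR-Luc HepG2 cells received compounds plus positive control in DMSO and were kept 24hr at 37C. Cell viability was quantified by fluorescence from CellTiter-Fluor added for the final hour.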

[2] = Caspase-3/7 induction in HepG2 cells by small molecules, qHTS assay (AID 1346978); also: nearly all actives have a fitted effect of over 15% in size; also: potency is read from the fitted curve at half-maximal effect
How it was run: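 Wild-type HepG2 cells, 2,000/well, settled 5 hr at 37 C and 5% CO2, then compound-treated for 17 hr; caspase-3/7 activity read by luminescent Caspase-Glo 3/7 after 30 min at room temperature.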

[3] = Caspase-3/7 induction in CHO-K1 cells by small molecules, qHTS cell viability counter screen (AID 1346979); also: nearly all actives have a fitted effect of over 35% in size; also: potency is read from the fitted curve at half-maximal effect
How it was run: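 Multiplexed with Caspase-Glo 3/7 in CHO-K1 cells, this counter screen added CellTiter-Fluor after 16hr of compound exposure and recorded fluorescence 1hr later.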

[4] = Caspase-3/7 induction in CHO-K1 cells by small molecules, qHTS assay (AID 1346980); also: nearly all actives have a fitted effect of over 15% in size
How it was run: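 Wild-type CHO-K1 cells exposed to compounds for 17hr at 37 C, 5% CO2. Caspase-3/7 activity then measured by Caspase-Glo 3/7 luminescence after 30min at room temperature.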

[5] = Caspase-3/7 induction in HepG2 cells by small molecules, qHTS cell viability counter screen (AID 1346981); also: series mostly up to about 92 µM; nearly all actives have a fitted effect of over 30% in size
How it was run: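 Wild-type HepG2 cells (2,000/well) were allowed to settle for 5 hr at 37 C, 5% CO2, then dosed with compounds in DMSO by pin transfer. After 16 hr at 37 C, CellTiter-Fluor was added and fluorescence read 1 hr later.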

[6] = biological target: Nuclear receptor subfamily 1 group I member 2 (Homo sapiens) (UniProt O75469); assay: Human pregnane X receptor (PXR) small molecule agonists, qHTS assay (AID 1346982); also: nearly all actives have a fitted effect of over 35% in size; also: potency is read from the fitted curve at half-maximal effect
How it was run: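 PXR-Luc HepG2 cells (CYP3A4 promoter-driven luciferase) were seeded in medium with 5% charcoal-stripped FBS, left 5 hr at 37 C, then exposed to compounds in DMSO for 24 hr. Luminescence was read after ONE-Glo addition.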

[7] = biological target: Nuclear receptor subfamily 1 group I member 2 (Rattus norvegicus) (UniProt Q9R1A7); assay: Rat pregnane X receptor (rPXR) activation by small molecules, qHTS assay (AID 1346983); conditions: rPXR luciferase reporter cells, One-Glo luminescence, 24 h; max activation: stronger effect = higher value; also: nearly all actives have a fitted effect of over 20% in size
How it was run: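 Cell-based rPXR activation assay: rPXR cells, 2,000 per well, rested 5hr at 37 C, then exposed to compounds in DMSO for 24 hr at 37 C. Luciferase activity read by One-Glo luminescence after 30 min at room temperature.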

[8] = biological target: Nuclear receptor subfamily 1 group I member 2 (Homo sapiens) (UniProt O75469); assay: CYP3A4 induction through human pregnane X receptor (PXR) by small molecules, qHTS assay (AID 1346984); also: nearly all actives have a fitted effect of over 40% in size; also: potency is read from the fitted curve at half-maximal effect
How it was run: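 DPX-2 cells (HepG2 co-transfected with PXR and CYP3A4 promoter-luciferase) treated with compounds 24 h at 37C; luciferin-IPA CYP3A4 substrate 3uM final added for 3 h, then One-Glo; luminescence read. qHTS format.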

[9] = biological target: Nuclear receptor subfamily 1 group I member 2 (Homo sapiens) (UniProt O75469); assay: Human pregnane X receptor (PXR) activation by small molecules, qHTS assay (AID 1346985); also: nearly all actives have a fitted effect of over 40% in size
How it was run: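 DPX-2 cells (HepG2 co-transfected with a PXR response element and a CYP3A4-promoter luciferase construct) were seeded at 2,000 per well, rested 5 hr at 37C, then exposed to DMSO-dissolved compounds for 24 hr. Activation was read as luciferase luminescence.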

[10] = biological target: Cytochrome P450 2D6 (Homo sapiens) (UniProt P10635); assay: Cytochrome P450 Family 2 Subfamily D Member 6 (CYP2D6) small molecule antagonists: luciferase reporter qHTS assay (AID 1671196); also: nearly all actives have a fitted effect of over 50% in size; also: potency is read from the fitted curve at half-maximal effect
How it was run: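 CYP2D6 enzyme–substrate mix was held with compound for 10 min at room temperature, then NADPH regeneration solution was added and the reaction ran 1 h at room temperature. Luciferin product was detected by luminescence after 20 min with detection reagent.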

[11] = biological target: Cytochrome P450 2C19 (Homo sapiens) (UniProt P33261); assay: Cytochrome P450 Family 2 Subfamily C Member 19 (CYP2C19) small molecule antagonists: luciferase reporter qHTS assay (AID 1671197); also: nearly all actives have a fitted effect of over 65% in size; also: potency is read from the fitted curve at half-maximal effect
How it was run: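 Light output is proportional to CYP2C19 activity: proluciferin substrate is converted to luciferin, then detected by a luciferin detection reagent that also stops the 1 h, 37C NADPH-driven reaction. Ketoconazole serves as positive control.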

[12] = biological target: Cytochrome P450 2C9 (Homo sapiens) (UniProt P11712); assay: Cytochrome P450 Family 2 Subfamily C Member 9 (CYP2C9) small molecule antagonists: luciferase reporter qHTS assay (AID 1671198); also: nearly all actives have a fitted effect of over 50% in size; also: potency is read from the fitted curve at half-maximal effect
How it was run: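 P450-Glo proluciferin substrate with CYP2C9 enzyme; 10 min RT preincubation, then NADPH regeneration 1 h at 37C; luciferin detection reagent 20 min RT, luminescence in relative luminescence units.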

[13] = biological target: Cytochrome P450 1A2 (Homo sapiens) (UniProt P05177); assay: Cytochrome P450 Family 1 Subfamily A Member 2 (CYP1A2) small molecule antagonists: luciferase reporter qHTS assay (AID 1671199); also: nearly all actives have a fitted effect of over 50% in size; also: potency is read from the fitted curve at half-maximal effect
How it was run: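 Human CYP1A2 activity measured with a P450-Glo proluciferin substrate; compounds in DMSO preincubated 10 min at room temperature with enzyme-substrate mix, then NADPH regeneration system added for 1 h. Luciferin detection reagent, 20 min, luminescence read.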

[14] = biological target: Voltage-gated inwardly rectifying potassium channel KCNH2 (Homo sapiens) (UniProt Q12809); assay: Human Ether-a-go-go-Related Gene (hERG) channel small molecule antagonists: fluorescence cell-based qHTS assay (AID 1671200)
How it was run: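 Cell line hERG-U2OS; dye FluxOR II, 1 h RT dark; Tl+ stimulus; ex 480/em 540 nm, read each second for 2 min.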

[15] = biological target: Cytochrome P450 3A4 (Homo sapiens) (UniProt P08684); assay: Cytochrome P450 Family 3 Subfamily A Member 4 (CYP3A4) small molecule antagonists: luciferase reporter qHTS assay (AID 1671201); also: nearly all actives have a fitted effect of over 50% in size; also: potency is read from the fitted curve at half-maximal effect
How it was run: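 Room-temperature assay throughout: 10 min compound–enzyme/substrate preincubation, 1 h reaction after NADPH regeneration solution, 20 min detection. Luciferin formed from proluciferin substrate is quantified by luminescence.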

Chain of Cytochrome P450 2C9 (Homo sapiens) (P11712 whole entry, looked up): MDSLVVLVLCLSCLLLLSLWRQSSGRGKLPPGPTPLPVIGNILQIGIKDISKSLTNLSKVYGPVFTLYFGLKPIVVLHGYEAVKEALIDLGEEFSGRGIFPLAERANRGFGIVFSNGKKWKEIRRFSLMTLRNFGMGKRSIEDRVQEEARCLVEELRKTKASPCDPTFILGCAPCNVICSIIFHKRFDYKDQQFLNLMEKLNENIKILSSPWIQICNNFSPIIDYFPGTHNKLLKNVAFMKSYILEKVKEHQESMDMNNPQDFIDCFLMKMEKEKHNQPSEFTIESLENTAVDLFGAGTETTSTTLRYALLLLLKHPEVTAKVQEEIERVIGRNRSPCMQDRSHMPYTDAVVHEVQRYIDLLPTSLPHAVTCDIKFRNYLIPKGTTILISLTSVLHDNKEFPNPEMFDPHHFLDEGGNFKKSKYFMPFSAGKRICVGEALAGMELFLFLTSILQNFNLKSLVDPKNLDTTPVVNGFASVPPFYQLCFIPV
Chain of Voltage-gated inwardly rectifying potassium channel KCNH2 (Homo sapiens) (Q12809 whole entry, looked up): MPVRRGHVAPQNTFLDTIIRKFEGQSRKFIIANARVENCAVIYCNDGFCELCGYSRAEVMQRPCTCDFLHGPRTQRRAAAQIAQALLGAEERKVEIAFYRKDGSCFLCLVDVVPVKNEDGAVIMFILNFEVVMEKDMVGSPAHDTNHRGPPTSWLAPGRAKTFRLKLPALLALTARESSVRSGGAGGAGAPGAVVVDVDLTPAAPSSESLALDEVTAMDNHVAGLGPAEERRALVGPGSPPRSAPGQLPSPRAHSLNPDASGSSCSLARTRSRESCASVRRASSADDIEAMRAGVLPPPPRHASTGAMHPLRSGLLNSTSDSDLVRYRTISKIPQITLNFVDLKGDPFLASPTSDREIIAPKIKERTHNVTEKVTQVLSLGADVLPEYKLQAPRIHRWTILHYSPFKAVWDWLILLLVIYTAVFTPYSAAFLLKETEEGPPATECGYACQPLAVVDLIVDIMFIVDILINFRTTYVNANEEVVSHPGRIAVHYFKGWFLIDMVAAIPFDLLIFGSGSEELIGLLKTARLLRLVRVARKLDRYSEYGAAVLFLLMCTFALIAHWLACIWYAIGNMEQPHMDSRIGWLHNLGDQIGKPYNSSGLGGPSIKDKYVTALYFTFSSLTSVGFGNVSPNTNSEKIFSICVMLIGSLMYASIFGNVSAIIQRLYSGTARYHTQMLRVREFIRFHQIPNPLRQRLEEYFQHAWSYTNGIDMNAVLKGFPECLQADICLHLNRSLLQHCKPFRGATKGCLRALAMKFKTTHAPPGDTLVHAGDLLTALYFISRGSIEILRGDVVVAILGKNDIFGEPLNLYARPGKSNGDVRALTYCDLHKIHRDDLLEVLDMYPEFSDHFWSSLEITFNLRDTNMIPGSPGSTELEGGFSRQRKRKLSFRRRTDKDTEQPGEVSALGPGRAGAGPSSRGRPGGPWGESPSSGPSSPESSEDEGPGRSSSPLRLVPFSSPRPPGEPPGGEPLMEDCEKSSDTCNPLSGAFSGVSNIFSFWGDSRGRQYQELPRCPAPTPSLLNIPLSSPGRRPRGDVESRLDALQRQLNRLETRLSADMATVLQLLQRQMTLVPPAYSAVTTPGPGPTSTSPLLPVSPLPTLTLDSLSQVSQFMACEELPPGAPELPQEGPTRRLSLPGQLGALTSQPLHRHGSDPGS
Chain of Nuclear receptor subfamily 1 group I member 2 (Homo sapiens) (O75469 whole entry, looked up): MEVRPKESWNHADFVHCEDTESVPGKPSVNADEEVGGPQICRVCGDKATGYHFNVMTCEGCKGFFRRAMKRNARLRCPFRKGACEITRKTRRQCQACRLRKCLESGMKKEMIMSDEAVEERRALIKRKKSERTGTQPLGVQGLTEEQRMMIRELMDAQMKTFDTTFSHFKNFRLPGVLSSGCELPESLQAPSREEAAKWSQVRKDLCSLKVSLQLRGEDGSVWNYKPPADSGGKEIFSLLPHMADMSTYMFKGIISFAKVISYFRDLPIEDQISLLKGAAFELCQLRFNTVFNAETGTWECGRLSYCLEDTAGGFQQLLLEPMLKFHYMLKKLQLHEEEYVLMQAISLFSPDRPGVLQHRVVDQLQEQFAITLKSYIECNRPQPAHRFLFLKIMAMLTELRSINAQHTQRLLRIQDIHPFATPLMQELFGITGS
Chain of Nuclear receptor subfamily 1 group I member 2 (Rattus norvegicus) (Q9R1A7 whole entry, looked up): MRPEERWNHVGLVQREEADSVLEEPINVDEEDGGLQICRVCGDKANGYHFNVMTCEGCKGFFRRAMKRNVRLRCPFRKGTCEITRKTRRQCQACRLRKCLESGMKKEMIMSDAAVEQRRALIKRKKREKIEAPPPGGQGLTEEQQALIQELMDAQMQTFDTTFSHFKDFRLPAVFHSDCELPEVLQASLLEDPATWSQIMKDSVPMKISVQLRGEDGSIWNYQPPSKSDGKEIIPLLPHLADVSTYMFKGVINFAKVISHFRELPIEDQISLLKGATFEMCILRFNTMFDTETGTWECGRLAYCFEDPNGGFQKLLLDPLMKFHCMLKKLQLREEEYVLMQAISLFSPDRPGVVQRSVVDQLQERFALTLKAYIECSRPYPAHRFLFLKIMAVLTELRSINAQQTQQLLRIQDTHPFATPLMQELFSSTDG
Chain of Cytochrome P450 3A4 (Homo sapiens) (P08684 whole entry, looked up): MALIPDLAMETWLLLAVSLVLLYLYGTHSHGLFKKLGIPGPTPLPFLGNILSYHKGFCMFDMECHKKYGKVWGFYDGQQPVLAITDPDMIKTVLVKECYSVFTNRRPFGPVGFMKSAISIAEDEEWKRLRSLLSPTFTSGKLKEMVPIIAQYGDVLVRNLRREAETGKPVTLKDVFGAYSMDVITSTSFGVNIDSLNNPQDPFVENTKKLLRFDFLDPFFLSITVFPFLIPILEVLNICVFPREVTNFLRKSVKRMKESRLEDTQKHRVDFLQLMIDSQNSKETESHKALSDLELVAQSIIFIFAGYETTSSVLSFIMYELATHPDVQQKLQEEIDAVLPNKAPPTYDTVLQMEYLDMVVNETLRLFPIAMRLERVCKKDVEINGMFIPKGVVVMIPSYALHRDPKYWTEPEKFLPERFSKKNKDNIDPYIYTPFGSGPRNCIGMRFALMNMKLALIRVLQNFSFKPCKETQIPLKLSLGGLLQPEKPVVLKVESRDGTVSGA
Chain of Cytochrome P450 2C19 (Homo sapiens) (P33261 whole entry, looked up): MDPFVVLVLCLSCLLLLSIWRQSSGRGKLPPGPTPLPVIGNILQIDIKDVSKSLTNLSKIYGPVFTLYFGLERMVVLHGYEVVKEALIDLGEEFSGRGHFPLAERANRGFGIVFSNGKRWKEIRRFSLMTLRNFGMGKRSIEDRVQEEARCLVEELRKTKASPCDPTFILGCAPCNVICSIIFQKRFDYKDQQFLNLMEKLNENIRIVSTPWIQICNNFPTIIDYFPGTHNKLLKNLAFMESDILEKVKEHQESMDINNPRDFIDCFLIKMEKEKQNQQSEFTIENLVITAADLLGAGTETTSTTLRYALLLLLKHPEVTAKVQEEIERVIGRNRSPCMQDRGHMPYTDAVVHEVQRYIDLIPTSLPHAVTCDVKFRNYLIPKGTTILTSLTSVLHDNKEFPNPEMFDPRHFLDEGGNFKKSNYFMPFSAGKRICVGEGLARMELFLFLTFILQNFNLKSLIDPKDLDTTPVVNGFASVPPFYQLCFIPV
Chain of Cytochrome P450 2D6 (Homo sapiens) (P10635 whole entry, looked up): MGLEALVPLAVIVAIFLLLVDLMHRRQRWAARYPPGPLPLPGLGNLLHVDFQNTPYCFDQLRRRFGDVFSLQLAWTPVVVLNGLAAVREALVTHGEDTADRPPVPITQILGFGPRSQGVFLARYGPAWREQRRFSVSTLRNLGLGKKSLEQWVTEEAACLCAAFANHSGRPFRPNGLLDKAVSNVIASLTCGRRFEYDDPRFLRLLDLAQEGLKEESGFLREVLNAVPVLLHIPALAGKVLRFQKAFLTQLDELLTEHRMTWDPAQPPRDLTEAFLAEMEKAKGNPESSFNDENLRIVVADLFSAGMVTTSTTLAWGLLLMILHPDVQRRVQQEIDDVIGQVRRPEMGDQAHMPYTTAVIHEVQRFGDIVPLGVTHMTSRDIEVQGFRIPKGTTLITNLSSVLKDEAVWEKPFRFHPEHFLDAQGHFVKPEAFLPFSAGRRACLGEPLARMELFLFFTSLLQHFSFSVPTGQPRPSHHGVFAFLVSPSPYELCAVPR
Chain of Cytochrome P450 1A2 (Homo sapiens) (P05177 whole entry, looked up): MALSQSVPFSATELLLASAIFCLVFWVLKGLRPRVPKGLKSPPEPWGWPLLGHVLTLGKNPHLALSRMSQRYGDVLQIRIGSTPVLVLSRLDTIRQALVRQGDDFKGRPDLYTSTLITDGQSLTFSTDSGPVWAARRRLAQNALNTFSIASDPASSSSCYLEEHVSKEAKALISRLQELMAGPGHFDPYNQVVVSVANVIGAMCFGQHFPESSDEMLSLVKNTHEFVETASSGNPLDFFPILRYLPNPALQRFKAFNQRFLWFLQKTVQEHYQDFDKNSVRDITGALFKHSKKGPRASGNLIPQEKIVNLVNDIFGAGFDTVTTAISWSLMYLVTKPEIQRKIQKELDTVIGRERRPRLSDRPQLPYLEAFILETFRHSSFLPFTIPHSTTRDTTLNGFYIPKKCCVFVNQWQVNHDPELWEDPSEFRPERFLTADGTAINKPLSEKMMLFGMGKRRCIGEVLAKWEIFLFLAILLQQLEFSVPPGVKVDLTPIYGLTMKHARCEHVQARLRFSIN

Compound	Potency [1]	Potency [2]	Potency [3]	outcome [4]	Potency [5]	Potency [6]	max activation [7]	Potency [8]	Potency [9]	Potency [10]	Potency [11]	Potency [12]	Potency [13]	Potency [14]	Potency [15]
CCCCNC(=O)NS(=O)(=O)c1ccc(N)cc1	inactive	inactive	inactive	inactive	inactive	inactive	-2.23% (inactive)	inactive	inactive	inactive	inactive	inactive	inactive	inactive	inactive
NCCNc1cccc2ccccc12	50.1 µM (active) and inactive	inactive	66.9 µM (active) and inactive	inactive	inactive	inactive	-4.28% (inactive)	–	inactive	5.02 µM (active) and 9.79 µM (active) and 12.3 µM (active)	31.7 µM (active) and 21.9 µM (active) and 12.3 µM (active)	20 µM (active) and 31 µM (active) and 27.5 µM (active)	632 nM (active) and 778 nM (active) and 723 nM (active)	inactive	31.7 µM (active) and inactive
Cc1cccc(Nc2cc(Cl)nc(SCC(=O)O)n2)c1C	inactive	inactive	inactive	inactive	inactive	61.1 µM (active) and inactive	–	–	–	inactive	inactive and 7.76 µM (active)	31.7 µM (active) and 29.2 µM (active) and 17.4 µM (active)	inactive	inactive	inactive
C1CNCCN1	inactive	inactive	44.6 µM (active) and inactive	inactive	inactive	inactive	–	–	–	32.6 µM (active) and inactive and 2.03 µM (active)	82 µM (active) and inactive and 72.1 µM (active)	inactive	41.1 µM (active) and inactive	inactive	inactive
Oc1cccc(O)c1	inactive	42 µM (active) and inactive	inactive	inactive	inactive	47.1 µM (active) and inactive	-3.43% (inactive)	inactive	inactive	inactive	inactive	inactive	inactive	inactive	–
OC[C@@H](O)[C@@H](O)[C@H](O)[C@H](O)CO	inactive	inactive	inactive	inactive	inactive	inactive	-0.524% (inactive)	inactive	inactive	inactive	inactive	inactive and 89.4 µM (active)	inactive	–	inactive
Cc1cccc2ccccc12	inactive	inactive	inactive	inactive	inactive	inactive	–	–	–	inactive	inactive and 71 µM (active)	inactive	inactive	inactive	inactive
CC1(C)O[C@@H]2[C@@H](CO[C@@]3(COS(N)(=O)=O)OC(C)(C)O[C@@H]23)O1	inactive	inactive	inactive	inactive	inactive	inactive	-4.73% (inactive)	inactive	inactive	inactive	4.9 µM (active)	inactive	inactive	inactive	inactive
O=C(OCc1ccccc1)c1ccccc1	inactive	inactive	inactive	inactive	inactive	inactive	0.688% (inactive)	inactive	inactive	inactive	31.8 µM (active) and 39.9 µM (active) and 17.4 µM (active)	40 µM (active) and 63.3 µM (active)	31.8 µM (active) and 35.6 µM (active) and 13.8 µM (active)	inactive	inactive
CCOCCO	inactive	inactive	inactive	inactive	inactive	inactive	–	–	–	inactive	inactive	inactive	inactive	inactive	inactive
CCOC(=O)C(C)(C)Oc1ccc(Cl)cc1	inactive	inactive	inactive	inactive	inactive	inactive	–	–	–	–	–	–	–	–	–
CC1=NN(c2ccccc2)C(=O)C1	inactive	inactive	inactive	inactive	inactive	inactive	-4.19% (inactive)	25.1 µM (active)	inactive	31.9 µM (active) and inactive	71.4 µM (active) and inactive	11.3 µM (active) and 11.2 µM (active) and 17.4 µM (active)	–	inactive	inactive
c1ccc2[nH]c(-c3cscn3)nc2c1	inactive	inactive	inactive	inactive	inactive	30.8 µM (active) and 770 nM (active) and 6.68 µM (active)	–	–	–	39.9 µM (active) and 38.9 µM (active)	35.8 µM (active) and 71 µM (active) and 34.7 µM (active)	inactive	5.06 µM (active) and 2.83 µM (active) and 2.45 µM (active)	inactive	–
CC(=O)OC/C=C(C)/C=C/C=C(C)/C=C/C1=C(C)CCCC1(C)C	inactive	inactive	66.9 µM (active) and 68.6 µM (active) and inactive	inactive	inactive	59.6 µM (active) and 34.4 µM (active) and 15 µM (active)	–	–	–	34.7 µM (active) and inactive	39 µM (active) and 35.6 µM (active)	31 µM (active) and 31.7 µM (active) and 19.5 µM (active)	inactive	–	–
O=C(O)CCCCC1CCSS1 (centres undefined)	inactive	inactive	inactive	inactive	inactive	inactive	–	–	–	inactive	49.6 µM (active) and inactive	inactive	inactive	inactive	inactive
Nc1cccc(N)c1	inactive	inactive	inactive	inactive	inactive	54.4 µM (active) and inactive	–	–	–	39.8 µM (active) and 31.3 µM (active) and inactive	56.3 µM (active) and 39.4 µM (active)	70.9 µM (active)	63.2 µM (active) and 39.4 µM (active) and 31.7 µM (active)	–	–
O=c1cc[nH]c(=O)[nH]1	inactive	inactive	inactive	inactive	inactive	inactive	-0.198% (inactive)	inactive	inactive	inactive	inactive	inactive	inactive	inactive	inactive
CN(C)C=O	inactive	inactive	inactive	inactive	inactive	inactive	–	–	–	inactive	inactive	inactive	inactive	inactive	inactive
COC(=O)c1ccc(O)cc1	inactive	inactive	inactive	inactive	inactive	inactive	-1.51% (inactive)	inactive	inactive	inactive	inactive	inactive	32 µM (active) and 35.6 µM (active) and 27.5 µM (active)	inactive	inactive
CCCCCCCC(=O)OCC(O)CO (centres undefined)	inactive	inactive	inactive	inactive	inactive	inactive	-5.07% (inactive)	inactive	inactive	39.9 µM (active)	79.6 µM (active)	inactive	inactive	inactive	inactive
O=C(O)CN(CC(=O)O)CC(=O)O	inactive	inactive	inactive	inactive	inactive	inactive	–	–	–	inactive	36.1 µM (active) and inactive	inactive	inactive	inactive	inactive
NC(=O)c1ccc([N+](=O)[O-])cc1Cl	inactive	inactive	inactive	inactive	inactive	inactive	2.53% (inactive)	inactive	inactive	inactive	inactive	71 µM (active) and inactive	inactive	inactive	inactive
N[C@@H](Cc1c[nH]c2ccc(O)cc12)C(=O)O	inactive	inactive	inactive	inactive	inactive	inactive	-0.341% (inactive)	4.47 µM (active)	inactive	34.6 µM (active)	inactive	27.5 µM (active) and 34.7 µM (active)	30.8 µM (active) and 30.9 µM (active)	inactive	–
Cn1cnc2c1c(=O)[nH]c(=O)n2C	inactive	inactive	inactive	inactive	inactive	–	–	–	–	–	–	–	–	–	–
C#C[C@]1(O)CC[C@H]2[C@@H]3CCC4=CC(=O)CC[C@@H]4[C@H]3CC[C@@]21CC	inactive	inactive	inactive and 54.5 µM (active)	inactive	inactive	8.65 µM (active) and 54.5 µM (active) and 24.3 µM (active)	-1.1% (inactive)	inactive	inactive	inactive	2.83 µM (active) and 5.64 µM (active) and 2.45 µM (active)	–	inactive	inactive	–
COc1ccc(O)cc1	inactive	inactive	inactive	inactive	inactive	inactive	-2.37% (inactive)	inactive	inactive	27.2 µM (active) and inactive	34.3 µM (active) and inactive	inactive	inactive	inactive	inactive
